Laboratory results as given in PubChem BioAssay (EPA / NIEHS).
More than one record can exist for a structure, and the calls need not agree. Activity calls are given as the source filed them. The calls were made as follows: active = hit-call score of the fitted dose curve at least 0.9, where 1 is the maximum; inactive = score below 0.9.

Experiment: IUF_NPC2c_oligodendrocyte_migration_120hr: Leibniz Research Institute for Environmental Medicine (IUF) 120-hour Neural Progenitor Cell Migration Assay for Oligodendrocyte Migration (NPC2c) (AID 2284297)
Experimental: IUF_NPC2-5 is a cell-based, multiplexed assay that uses hNPC, a human primary neural progenitor cells, with measurements taken at 72 or 120 hours after chemical dosing in a 96-well plate. Human neural progenitor cells (hNPC) are generated from human fetal brain cortex at gestational week (GW) 16-19. In the neural progenitor cell migration and differentiation assay (NPC2-5), hNPCs grown as spheres are plated on an extracellular matrix and migrate and differentiate out of the sphere core. The processes radial glia migration, neuronal and oligodendrocyte migration as well as neuronal differentiation, neuronal morphology and oligodendrocyte differentiation are studied using automated phase contrast imaging and automated fluorescence imaging in combination with high content image analysis. In parallel, the cell viability is assessed using an alamar blue viability assay and the cytotoxicity using a lactate dehydrogenase dependent membrane integrity assay.IUF_NPC2b_oligodendrocyte_migration_120hr is one of 12 assay components measured from the IUF_NPC2-5 assay. Oligodendrocyte migration distance at 120 hr is the mean distance of all oligodendrocytes from the edge of the sphere core to each individual oligodendrocyte (see IUF_NPC5_oligodendrocyte_differentiation_120hr). Oligodendrocyte migration is normalized to radial glia migration distance at 120 hr.Data from the IUF_NPC2c_oligodendrocyte_migration_120hr component was analyzed at the endpoint IUF_NPC2c_oligodendrocyte_migration_120hr in the positive analysis fitting direction relative to DMSO as the negative control and baseline of activity. Using a type of migration reporter, gain or loss-of-signal activity can be used to understand developmental effects.
Culture protocol: After the cell expansion period the cells are cultured for up to four weeks in which they are passaged every week as described in 3.6. Between one to three days after passaging spheres at a size of 0.3 mm are picked for the test method. For the assessment of neural progenitor cell migration and differentiation, the spheres are plated on poly-D-lysine/laminin coated 96-well flat bottom plates in differentiation medium (N2) to initiate migration and differentiation. Thereby one 0.3 mm big sphere is plated in the middle of a well. The differentiation medium consists of DMEM and Ham's F12 at a ratio of 3 to 1 supplemented with 1% N2 and 1% penicillin and streptomycin. Within 5 days NPCs radially migrate out of the sphere core and differentiate into radial glia cells (nestin positive), neurons (TUBB3 positive), oligodendrocytes (O4 positive) and astrocytes (GFAP positive). Cultivation during the test method is performed at 37C and 5% CO2 at a ph of 7.2-7.6.Exposure: 0.3 mm big hNPC are plated in the already prepared test conditions. Exposure starts at day 0 of differentiation and is continued over five days of differentiation until the experiment is terminated. Cells are fed with fresh medium at day 3 of differentiation. Therefore, half of the test condition solution (e.g. solvent control or compound dilution) is replaced by freshly prepared test condition solution.Test Method: Migration distance and cytotoxicity is determined after 72 hours based on brightfield images of each well. The assay is terminated by the assessment of cell viability and cytotoxicity as well as cell fixation after 120 h. Immunocytochemistry is performed for Hoechst positive nuclei, TUBB3 positive neurons and O4 positive oligodendrocytes. On the ICC images, migration after 120 hours, neuronal and oligodendrocyte number, neuronal morphology and neuron/oligodendrocyte specific migration is assessed. immunocytochemical staining (ICC) generates an image for each sphere. The plates are scanned using an automated high content imaging device and all nuclei and their positions are determined automatically based on their intensity and size. Images are imported to the Omnisphero software to run the image analysis that measures the following endpoints. […]

Row | Compound | outcome | AC50
1 | Cn1nc(C(F)(F)F)c(CS(=O)(=O)C2=NOC(C)(C)C2)c1OC(F)F | inactive | 
2 | CC1(C)C(C=C(Cl)Cl)C1C(=O)O[C@H](C#N)c1cccc(Oc2ccccc2)c1 (some centres not stated) | inactive | 
3 | [Cd+2].[Cl-].[Cl-] |  | 15.1 µM (active)
4 | [CH3][Hg][Cl] | inactive | 0.128 µM (active)
5 | Cc1ccc(OP(=O)(Oc2ccc(C)cc2)Oc2ccc(C)cc2)cc1 (tested in a mixture with another compound) | inactive | 
6 | CCOP(=S)(OCC)SCS(=O)C(C)(C)C (configuration not stated) | inactive | 
7 | CC(=O)[O-].[Tl+] |  | 59.4 µM (active)
8 | Brc1ccc(Oc2cc(Br)c(Br)cc2Br)c(Br)c1 | inactive | 
9 | CC1(C)[C@H](C(=O)O[C@H](C#N)c2cccc(Oc3ccccc3)c2)[C@@H]1C=C(Br)Br | inactive | 
10 | CC1(C)[C@@H](C=C(Cl)Cl)[C@@H]1C(=O)O[C@@H](C#N)c1ccc(F)c(Oc2ccccc2)c1 | inactive | 
11 | CC(C)CCCCCCCOP(=O)(Oc1ccccc1)Oc1ccccc1 | inactive | 
12 | C/C(=C/C=C/[C@@H](C)C(=O)O)[C@H]1CN[C@H](C(=O)O)[C@H]1CC(=O)O | inactive | 
13 | CC(=O)[O-].CC(=O)[O-].O.O.O.[Pb+2] | inactive | 
14 | [O-][Cl+3]([O-])([O-])O | inactive | 
15 | CC1(C)C(C=C(Cl)Cl)[C@H]1C(=O)O[C@H](C#N)c1cccc(Oc2ccccc2)c1 (some centres not stated) | inactive | 
16 | CC(C)CC(C)c1sccc1NC(=O)c1cn(C)nc1C(F)(F)F (configuration not stated) | inactive | 

Row | Compound | outcome | AC50
17 | O=[As]O | inactive | 
18 | CNC(=N[N+](=O)[O-])NCC1CCOC1 (configuration not stated) | inactive | 
19 | CCOP(=O)(OCC)OC(Cl)C(Cl)(Cl)Cl (configuration not stated) | inactive | 
20 | C[n+]1ccc(-c2ccccc2)cc1 | inactive | 
21 | COP(=O)(OC)SCN1C(=O)c2ccccc2C1=O | inactive | 
22 | CCOP(=O)(OCC)SCSCC | inactive | 
23 | CC1(C)[C@H](C=C(Cl)Cl)[C@H]1C(=O)OCc1c(F)c(F)cc(F)c1F | inactive | 
24 | CCOP(=O)(OCC)SCSC(C)(C)C | inactive | 
25 | C[n+]1ccc(-c2cc[n+](C)cc2)cc1 | inactive | 
26 | Brc1ccc(Oc2ccc(Br)cc2Br)c(Br)c1 | inactive | 
27 | CNC1(c2ccccc2Cl)CCCCC1=O (configuration not stated) | inactive | 
28 | CP(=O)(O)CCC(N)C(=O)O (configuration not stated) | inactive | 
29 | CC1(C)C(C=C(Cl)c2ccc(Cl)cc2)C1C(=O)OC(C#N)c1ccc(F)c(Oc2ccccc2)c1 (configuration not stated) | inactive | 
30 | O=C1N[C@@H]2C(=C[C@H](O)[C@@H](O)[C@H]2O)c2cc3c(c(O)c21)OCO3 | inactive | 
31 | CCOP(=O)(Oc1cnc(C(C)(C)C)nc1)OC(C)C (configuration not stated) | inactive | 
